Source: PubChem BioAssay (NCI)
This is part of a sample that, as a whole, favours compounds with a hit. Of some 79,000 tested, about 15% had one in any assay. Calls of active or inactive are those of the source. Cut-off read from the data, not from the text of the source: active = growth inhibition above about 70%; inactive = the rest.

How the values were obtained:
[1] = NCI Yeast Anticancer Drug Screen. Data for the mlh1 strain (AID 171);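 note: 0% = growth of vehicle-treated control cultures of the same strain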; conditions: S. cerevisiae mlh1 strain growth inhibition, active compounds read high
Outline: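 Yeast carrying a defined genetic alteration in DNA damage repair or cell cycle control were exposed to test compounds. Growth inhibition was measured relative to vehicle-treated controls.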

[2] = NCI Yeast Anticancer Drug Screen. Data for the sgs1 strain (AID 173);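 note: 0% = growth of vehicle-only control cultures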; conditions: S. cerevisiae sgs1 mutant, active compounds read high
Outline: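 Yeast mutant strains carrying defined defects in DNA damage repair or cell cycle control were exposed to test compounds. Growth inhibition was scored against vehicle-treated controls.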

[3] = NCI Yeast Anticancer Drug Screen. Data for the mlh1 rad18 strain (AID 175); conditions: S. cerevisiae mlh1 rad18 strain growth inhibition, active compounds read high
Outline: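 Growth inhibition of the yeast strain was measured after compound exposure and expressed relative to vehicle-treated controls. The strain carries defined defects in DNA damage repair.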

[4] = NCI Yeast Anticancer Drug Screen. Data for the rad18 strain (AID 177); conditions: S. cerevisiae rad18 mutant growth inhibition, active compounds read high
Outline: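 Yeast carrying a defined DNA damage repair alteration were exposed to compounds. Growth inhibition was expressed relative to vehicle-treated controls.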

[5] = NCI Yeast Anticancer Drug Screen. Data for the rad52 strain (AID 147);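 note: 0% = growth of vehicle-treated control cultures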; conditions: S. cerevisiae rad52 mutant growth inhibition, active compounds read high
Outline: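 Yeast strain carrying a DNA damage repair alteration was exposed to test compounds. Growth inhibition was measured relative to vehicle-treated controls.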

[6] = NCI Yeast Anticancer Drug Screen. Data for the wt1 strain (AID 149);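 note: 0% = growth of vehicle-treated wt1 cultures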; conditions: S. cerevisiae wt1 strain (SPY 50644) growth inhibition, active compounds read high
Outline: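 Growth inhibition read against vehicle controls after compound exposure of the wt1 yeast strain.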

[7] = NCI Yeast Anticancer Drug Screen. Data for the rad50EPP+ strain (AID 151);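 note: 0% = growth of vehicle-treated control cultures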; conditions: S. cerevisiae rad50 mutant strain, active compounds read high
Outline: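 Yeast strain carrying rad50 alteration (rad50EPP+) exposed to compounds; growth inhibition measured relative to vehicle-treated controls.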

[8] = NCI Yeast Anticancer Drug Screen. Data for the mgt1 strain (AID 153); conditions: S. cerevisiae mgt1 mutant growth inhibition, active compounds read high
Outline: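 Yeast mgt1 strain (DNA repair/cell-cycle alteration panel) exposed to compounds; growth inhibition measured relative to vehicle-treated controls.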

[9] = NCI Yeast Anticancer Drug Screen. Data for the rad50 strain (AID 155);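 note: 0% = growth of vehicle-only cultures of the same strain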; conditions: S. cerevisiae rad50 strain growth inhibition, active compounds read high
Outline: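 Readout: growth inhibition relative to vehicle-treated cultures. Compound exposure was carried out in a genetically defined yeast strain deficient in DNA damage repair.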

[10] = NCI Yeast Anticancer Drug Screen. Data for the mec2-1 strain (AID 157); conditions: S. cerevisiae mec2-1 strain, active compounds read high
Outline: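 mec2-1 yeast strain, carrying an alteration in DNA damage repair or cell cycle control, was exposed to compounds; growth inhibition was measured relative to vehicle-treated controls.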

[11] = NCI Yeast Anticancer Drug Screen. Data for the rad14 strain (AID 159);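 note: 0% = growth of vehicle-treated control cultures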; conditions: S. cerevisiae rad14 strain growth inhibition, active compounds read high
Outline: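 Growth inhibition vs vehicle controls; genetically altered yeast strain (DNA damage repair defect) treated with test compounds.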

[12] = NCI Yeast Anticancer Drug Screen. Data for the sgs1 mgt1 strain (AID 161);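 note: 0% = growth of cultures given vehicle only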; conditions: S. cerevisiae sgs1 mgt1 strain, active compounds read high
Outline: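 Compounds are added to genetically altered yeast, and growth is compared with cultures given vehicle alone to give percent inhibition.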

[13] = NCI Yeast Anticancer Drug Screen. Data for the cln2 rad14 strain (AID 165);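 note: 0% = growth equal to vehicle treated cultures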; conditions: S. cerevisiae cln2 rad14 strain, active compounds read high
Outline: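 Yeast carrying cln2 and rad14 alterations (cell cycle control and DNA damage repair) were exposed to compounds. Growth inhibition was measured against vehicle-treated controls.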

[14] = NCI Yeast Anticancer Drug Screen. Data for the bub3 strain (AID 167); conditions: S. cerevisiae bub3 mutant strain, active compounds read high
Outline: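 Readout: yeast growth inhibition, expressed relative to vehicle-only wells. The test organism is a mutant strain from a panel with lesions in DNA repair or checkpoint genes.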

[15] = NCI Yeast Anticancer Drug Screen. Data for the wt2 strain (AID 169);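 note: 0% = growth of vehicle-treated yeast cultures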; conditions: S. cerevisiae wt2 strain growth inhibition, active compounds read high
Outline: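 Yeast cells were exposed to test compounds, and growth inhibition was measured relative to vehicle-treated controls.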

[16] = NCI Yeast Anticancer Drug Screen. Data for the CLN2oe strain (AID 163);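 note: 0% = growth of vehicle-only control cultures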; conditions: S. cerevisiae CLN2oe strain, active compounds read high
Outline: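 Yeast cells carrying a defined cell-cycle control alteration were exposed to test compounds. Growth inhibition was scored against vehicle-treated control cultures.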

[17] = at 5.0 µM (retest, dose inferred, filed as 0.5)
[18] = at 50.0 µM (retest, dose inferred, filed as 5.0)

Measured: growth inhibition

CCCCCCC=C(C(=O)OCC)C(=O)OCC
active: [3]; [18] 85% | [3]; at 50.0 µM 76.3%
inactive: [1]; at 1.2 µM -2% | [1]; at 3.7 µM -2% | [1]; at 11.0 µM -7% | [1]; at 33.0 µM 1% | [1]; at 100.0 µM 19% | [2]; at 1.2 µM -1% | [2]; at 3.7 µM -1% | [2]; at 11.0 µM 1% | [2]; at 33.0 µM 5% | [2]; at 100.0 µM 30% | [3]; [17] -3% | [4]; at 1.2 µM -1% | [4]; at 3.7 µM 5% | [4]; at 11.0 µM 8% | [4]; at 33.0 µM 14% | [4]; at 100.0 µM 32%

O=C1Nc2ccc(Br)cc2C1=Nc1cccnc1
inactive: [5]; at 1.2 µM -23% | [5]; at 3.7 µM -36% | [5]; at 11.0 µM -40% | [5]; at 33.0 µM -32% | [5]; at 100.0 µM -40% | [6]; at 1.2 µM -25% | [6]; at 3.7 µM -20% | [6]; at 11.0 µM -17% | [6]; at 33.0 µM -8% | [6]; at 100.0 µM -24% | [7]; at 1.2 µM 3% | [7]; at 3.7 µM -9% | [7]; at 11.0 µM -8% | [7]; at 33.0 µM -3% | [7]; at 100.0 µM 16% | [8]; at 1.2 µM -33% | [8]; at 3.7 µM -27% | [8]; at 11.0 µM -36% | [8]; at 33.0 µM -19% | [8]; at 100.0 µM -14% | [9]; at 1.2 µM -41% | [9]; at 3.7 µM -42% | [9]; [17] 52% | [9]; at 11.0 µM -36% | [9]; at 33.0 µM -25% | [9]; [18] 49% | [9]; at 50.0 µM 31.9% | [9]; at 100.0 µM -13% | [10]; at 1.2 µM -54% | [10]; at 3.7 µM -51% | [10]; [17] 47% | [10]; at 11.0 µM -41% | [10]; at 33.0 µM -31% | [10]; [18] 53% | [10]; at 50.0 µM 39.2% | [10]; at 100.0 µM -12% | [11]; at 1.2 µM -55% | [11]; at 3.7 µM -61% | [11]; at 11.0 µM -60% | [11]; at 33.0 µM -48% | [11]; at 100.0 µM -47% | [12]; [17] -3% | [12]; [18] 32% | [12]; at 50.0 µM 37.5% | [13]; [17] 32% | [13]; [18] 27% | [13]; at 50.0 µM 10.4% | [14]; at 1.2 µM -53% | [14]; at 3.7 µM -47% | [14]; [17] 33% | [14]; at 11.0 µM -38% | [14]; at 33.0 µM 10% | [15]; at 1.2 µM -21% | [15]; at 3.7 µM -24% | [15]; at 11.0 µM -20% | [15]; at 33.0 µM -30% | [15]; at 100.0 µM -27% | [1]; at 1.2 µM -25% | [1]; at 3.7 µM -15% | [1]; at 11.0 µM -42% | [1]; at 33.0 µM -39% | [1]; at 100.0 µM -31% | [2]; at 1.2 µM -32% | [2]; at 3.7 µM -41% | [2]; at 11.0 µM -21% | [2]; at 33.0 µM -29% | [2]; at 100.0 µM -18% | [3]; [17] 31% | [3]; [18] 46% | [3]; at 50.0 µM 35.4% | [4]; at 1.2 µM -28% | [4]; at 3.7 µM -39% | [4]; at 11.0 µM -32% | [4]; at 33.0 µM -36% | [4]; at 100.0 µM -26%
active: [14]; [18] 94% | [14]; at 50.0 µM 86.6% | [14]; at 100.0 µM 82%

COC(=O)C1=C(C(=O)OC)CC(n2nnc(C(=O)OC)c2C(=O)OC)=CC1
inactive: [5]; at 1.2 µM -1% | [5]; at 3.7 µM 1% | [5]; at 11.0 µM 2% | [5]; at 33.0 µM 0% | [5]; at 100.0 µM -2% | [6]; at 1.2 µM 0% | [6]; at 3.7 µM 0% | [6]; at 11.0 µM -1% | [6]; at 33.0 µM -1% | [6]; at 100.0 µM -2% | [7]; at 1.2 µM -2% | [7]; at 3.7 µM -2% | [7]; at 11.0 µM -3% | [7]; at 33.0 µM -3% | [7]; at 100.0 µM 1% | [8]; at 1.2 µM -1% | [8]; at 3.7 µM 1% | [8]; at 11.0 µM -2% | [8]; at 33.0 µM -2% | [8]; at 100.0 µM -6% | [9]; at 1.2 µM -1% | [9]; at 3.7 µM -3% | [9]; [17] -1% | [9]; at 11.0 µM -3% | [9]; at 33.0 µM -2% | [9]; [18] 0% | [9]; at 50.0 µM 43.4% | [9]; at 100.0 µM -4% | [10]; at 1.2 µM -4% | [10]; at 3.7 µM -6% | [10]; [17] -1% | [10]; at 11.0 µM -5% | [10]; at 33.0 µM -4% | [10]; [18] -1% | [10]; at 50.0 µM 1.2% | [10]; at 100.0 µM -9% | [11]; at 1.2 µM 0% | [11]; at 3.7 µM 3% | [11]; at 11.0 µM 4% | [11]; at 33.0 µM 3% | [11]; at 100.0 µM 1% | [12]; [17] 6% | [12]; [18] -6% | [12]; at 50.0 µM 0.5% | [16]; at 1.2 µM -7% | [16]; at 3.7 µM -3% | [16]; at 11.0 µM -4% | [16]; at 33.0 µM -1% | [16]; at 100.0 µM -7% | [13]; [17] -2% | [13]; [18] -2% | [13]; at 50.0 µM -9.5% | [14]; at 1.2 µM -4% | [14]; at 3.7 µM -4% | [14]; [17] -1% | [14]; at 11.0 µM -3% | [14]; at 33.0 µM -6% | [14]; [18] 1% | [14]; at 50.0 µM -4.1% | [14]; at 100.0 µM -2% | [15]; at 1.2 µM -1% | [15]; at 3.7 µM -2% | [15]; at 11.0 µM -1% | [15]; at 33.0 µM -2% | [15]; at 100.0 µM -3% | [2]; at 1.2 µM -1% | [2]; at 3.7 µM -1% | [2]; at 11.0 µM -2% | [2]; at 33.0 µM -2% | [2]; at 100.0 µM 0% | [3]; [17] -2% | [3]; [18] 44% | [3]; at 50.0 µM 4.4%
